Results: PubChem BioAssay (Tox21)
“And” between values parts separate entries of the source, which are not always exact repeats. Equal entries are not always repeated. Inconclusive results are not listed. The source made the active and inactive calls. Unless noted, calls come from the whole dose curve; as a rule, active = well fitted curve in the direction sought with a large enough effect in the repeat runs; inconclusive = weak or mixed curves; inactive = no such curve, though single readings can be large; an effect the other way counts as inactive or inconclusive.

What was measured:
[1] = qHTS assay to test for compound auto fluorescence at 535 nm (green) in HEK293 cells (AID 720680)
[2] = qHTS assay to test for compound auto fluorescence at 460 nm (blue) in HEK293 cell free culture (AID 720681); note: potency is the fitted concentration of half-maximal effect
Summary of the method: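 Test compounds were pinned into cell-free culture medium (DMEM with 10% FBS) and fluorescence was read directly at Ex/Em 405/460 nm. Signals were expressed as fluorescence equivalents of triamterene, with DMSO vehicle as control.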

[3] = qHTS assay to test for compound auto fluorescence at 535 nm (green) in HEK293 cell free culture (AID 720682)
Summary of the method: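 Measurement is a direct plate read of green fluorescence (485 nm in, 535 nm out) after compound addition to serum-supplemented DMEM lacking cells, with fluorescein used to express intensities.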

[4] = qHTS assay to test for compound auto fluorescence at 590 nm (red) in HEK293 cell free culture (AID 720683)
Summary of the method: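 Tox21 10K library compounds were pinned into cell-free DMEM with 10% FBS and fluorescence was read at excitation 540 nm. Activity is expressed as Rose Bengal sodium equivalency.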

[5] = qHTS assay to test for compound auto fluorescence at 590 nm (red) in HepG2 cell free culture (AID 720684)
Summary of the method: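 Readout: intrinsic compound fluorescence at 590 nm emission after 540 nm excitation, scaled to Rose Bengal sodium. Matrix was cell-free MEM with 10% FBS; DMSO vehicle wells served as control.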

[6] = qHTS assay to test for compound auto fluorescence at 460 nm (blue) in HepG2 cell free culture (AID 720685); note: potency is the fitted concentration of half-maximal effect
Summary of the method: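 Cell-free plates of MEM plus 10% FBS received 23 nL compound or DMSO vehicle; blue-channel (405/460 nm) intensity scored against triamterene as reference fluorophore.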

[7] = qHTS assay to test for compound auto fluorescence at 535 nm (green) in HepG2 cell free culture (AID 720686)
[8] = qHTS assay to test for compound auto fluorescence at 460 nm (blue) in HepG2 cells (AID 720687); note: potency is the fitted concentration of half-maximal effect
Summary of the method: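 Cells (2,000/well in MEM with 10% FBS) attached overnight at 37 C, then were exposed to compound or DMSO for 1 hr at 37 C, 5% CO2. Fluorescence read at Ex/Em 405/460 nm, expressed as triamterene-equivalent signal.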

[9] = qHTS assay to identify small molecule antagonists of the glucocorticoid receptor (GR) signaling pathway - cell viability counter screen (AID 720693); note: nearly all actives have a fitted effect of over 55% in size; note: potency is the fitted concentration of half-maximal effect
[10] = qHTS assay for identifying genotoxic compounds that show differential cytotoxicity against isogenic chicken DT40 cell lines with known DNA damage response pathways - wild type cell line (AID 743012); note: nearly all actives have a fitted effect of over 60% in size; note: potency is the fitted concentration of half-maximal effect
Summary of the method: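 Endpoint: CellTiter-Glo luminescence, 30 min RT. Cells: wild type DT40, 300/well. Exposure: compounds in DMSO, 40 h, 37 C/5% CO2, after ~0.5 h pre-incubation.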

[11] = qHTS assay for identifying genotoxic compounds that show differential cytotoxicity against isogenic chicken DT40 cell lines with known DNA damage response pathways - Rev3 mutant cell line (AID 743014); note: nearly all actives have a fitted effect of over 55% in size; note: potency is the fitted concentration of half-maximal effect
[12] = qHTS assay for identifying genotoxic compounds that show differential cytotoxicity against isogenic chicken DT40 cell lines with known DNA damage response pathways - Rad54/Ku70 mutant cell line (AID 743015); note: nearly all actives have a fitted effect of over 60% in size; note: potency is the fitted concentration of half-maximal effect
[13] = qHTS assay to identify small molecule antagonists of the androgen receptor (AR) signaling pathway using the MDA cell line - cell viability counter screen (AID 743041; note: nearly all actives have a fitted effect of over 45% in size; note: potency is the fitted concentration of half-maximal effect)
Summary of the method: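 qHTS viability read-out; MDA-kb2 AR-luc; R1881-stimulated; 16 h exposure at 37C, 0% CO2; CellTiter-Fluor, 30 min; fluorescence intensity.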

[14] = qHTS assay to identify small molecule antagonists of the androgen receptor (AR) signaling pathway - cell viability counter screen (AID 743033; note: nearly all actives have a fitted effect of over 45% in size; note: potency is the fitted concentration of half-maximal effect)
[15] = biological target: Androgen receptor (Homo sapiens) (UniProt P10275); experiment: qHTS assay to identify small molecule agonists of the androgen receptor (AR) signaling pathway using the MDA cell line (AID 743040; note: nearly all actives have a fitted effect of over 20% in size)
Summary of the method: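 Agonist activity is measured as luciferase luminescence in human MDA-kb2 cells whose MMTV reporter responds to both AR and GR. Compounds in DMSO incubate 16 h at 37C, 0% CO2, and ONE-Glo is read after 30 min.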

[16] = biological target: Androgen receptor (Homo sapiens) (UniProt P10275); experiment: qHTS assay to identify small molecule antagonists of the androgen receptor (AR) signaling pathway using the MDA cell line (AID 743042; note: nearly all actives have a fitted effect of over 55% in size; note: potency is the fitted concentration of half-maximal effect)
Summary of the method: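 MDA-kb2 cells (human breast carcinoma, stably carrying an MMTV-luciferase reporter responsive to AR and GR) were plated at 3,000 cells/well and preincubated 5 hr at 37C, then given compound plus R1881 agonist for 16 h. ONE-Glo luminescence was read.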

[17] = biological target: Androgen receptor (Homo sapiens) (UniProt P10275); experiment: qHTS assay to identify small molecule agonists of the androgen receptor (AR) signaling pathway (AID 743036; active = well fitted activation curve with a large enough effect in the signal ratio in the repeat runs, with a control signal flat, not every such curve was filed as active; the % refers to the signal ratio)
Summary of the method: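 Beta-lactamase under UAS control, stably integrated in HEK293 GripTite cells, reports receptor activation. After 16 h compound treatment, cells received FRET substrate for 2 h at room temperature before fluorescence reading.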

[18] = biological target: Androgen receptor (Homo sapiens) (UniProt P10275); experiment: qHTS assay to identify small molecule antagonists of the androgen receptor (AR) signaling pathway (AID 743035; active = well fitted inhibition curve with a large enough effect in the signal ratio in the repeat runs, not every such curve was filed as active; the % refers to the signal ratio; note: potency is the fitted concentration of half-maximal effect)
Summary of the method: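 R1881 agonist challenge of a HEK293 UAS-beta-lactamase AR reporter line in the presence of compound (16 h, 37C); signal taken as FRET fluorescence after 2 h with LiveBLAzer B/G substrate at room temperature.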

Measured: Potency
Tags give direction and shape of the fitted curve or compound fluorescence and quenching.

Sequence of Androgen receptor (Homo sapiens) (P10275 whole entry, looked up): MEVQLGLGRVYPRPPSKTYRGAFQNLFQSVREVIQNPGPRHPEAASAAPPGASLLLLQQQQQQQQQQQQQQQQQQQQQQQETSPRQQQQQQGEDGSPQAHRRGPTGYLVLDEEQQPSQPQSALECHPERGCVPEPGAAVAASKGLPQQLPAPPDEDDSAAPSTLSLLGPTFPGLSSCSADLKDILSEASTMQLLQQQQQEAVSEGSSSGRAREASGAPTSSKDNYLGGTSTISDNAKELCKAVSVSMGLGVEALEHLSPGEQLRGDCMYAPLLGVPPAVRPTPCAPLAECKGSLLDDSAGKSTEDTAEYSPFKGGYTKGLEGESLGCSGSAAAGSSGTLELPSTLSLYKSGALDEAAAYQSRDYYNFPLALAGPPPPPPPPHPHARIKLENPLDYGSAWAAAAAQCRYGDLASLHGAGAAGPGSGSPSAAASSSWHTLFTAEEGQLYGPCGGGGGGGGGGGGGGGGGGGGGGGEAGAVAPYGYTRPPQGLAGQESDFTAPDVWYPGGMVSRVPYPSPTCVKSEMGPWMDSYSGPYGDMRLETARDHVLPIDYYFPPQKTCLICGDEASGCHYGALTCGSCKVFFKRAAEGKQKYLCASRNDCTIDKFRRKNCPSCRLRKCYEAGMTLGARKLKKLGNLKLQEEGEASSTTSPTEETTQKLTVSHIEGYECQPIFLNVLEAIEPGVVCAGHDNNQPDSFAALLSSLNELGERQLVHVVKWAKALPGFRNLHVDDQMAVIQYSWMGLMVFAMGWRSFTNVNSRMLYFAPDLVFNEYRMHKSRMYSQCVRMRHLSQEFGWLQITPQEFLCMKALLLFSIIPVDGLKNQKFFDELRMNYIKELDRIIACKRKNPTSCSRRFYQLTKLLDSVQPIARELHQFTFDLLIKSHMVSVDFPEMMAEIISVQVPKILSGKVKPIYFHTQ

Oc1ccc(Cl)cc1C1CCCC1
active: [10] 48.6 µM | [11] 15.4 µM | [12] 27.3 µM
not listed: [14] | [15] | [16] | [17] | [18]
inactive: all other assays above

CC/C(=C(/CC)c1ccc(OP(=O)(O)O)cc1)c1ccc(OP(=O)(O)O)cc1
not listed: [15] | [16] | [17] | [18]
inactive: all other assays above

CN(C[C@@H](CC[N+]12CCC(C3CCCCC3)(CC1)CC2)c1ccc(Cl)c(Cl)c1)C(=O)c1cc(C(F)(F)F)cc(C(F)(F)F)c1
active: [9] 17.4 µM | [10] 6.86 µM | [11] 9.69 µM | [12] 8.63 µM | [14] 19.5 µM | [13] 61.1 µM | [16] 54.5 µM
not listed: [17] | [18]
inactive: all other assays above

C[S+](CC[C@H](N)C(=O)O)C[C@H]1O[C@@H](n2cnc3c(N)ncnc32)[C@H](O)[C@@H]1O (stereo partly drawn)
not listed: [15] | [16] | [17] | [18]
inactive: all other assays above

CCC1OC(=O)C[C@@H](O)[C@H](C)[C@@H](O[C@@H]2O[C@H](C)C[C@H](N(C)C)[C@H]2O)[C@@H](CC=O)C[C@@H](C)C(=O)/C=C/[C@]2(C)OC2C1C (stereo partly drawn)
active: [10] 11.9 µM and 4.73 µM | [11] 21.1 µM and 8.41 µM | [12] 16.8 µM and 7.5 µM | [16] 26.6 µM and 23.7 µM
not listed: [18]
inactive: all other assays above

O=C1c2ccccc2-c2n[nH]c3cccc1c23
active: [2] 14.1 µM | [6] 12.6 µM [fluorescent] | [8] 14.1 µM [fluorescent] | [10] 9.44 µM | [11] 11.9 µM | [12] 9.44 µM
not listed: [13] | [17] | [18]
inactive: all other assays above

CSCC[C@H](NC(=O)[C@H](Cc1ccc(OS(=O)(=O)O)cc1)NC(=O)[C@@H](N)CC(=O)O)C(=O)NCC(=O)N[C@@H](Cc1c[nH]c2ccccc12)C(=O)N[C@@H](CCSC)C(=O)N[C@@H](CC(=O)O)C(=O)N[C@@H](Cc1ccccc1)C(N)=O
not listed: [13] | [15] | [16] | [17] | [18]
inactive: all other assays above

O=C(O)C[C@H](O)C[C@H](O)/C=C/c1c(C2CC2)nc2ccccc2c1-c1ccc(F)cc1
active: [10] 0.531 µM | [11] 0.0944 µM | [12] 1.68 µM | [18] 1.69 µM
inactive: all other assays above

CC12CCC(C[N+](C)(CCC[N+](C)(C)C)C1)C2(C)C (stereo not drawn)
not listed: [15] | [16] | [17] | [18]
inactive: all other assays above

CC(C)(COP(=O)(O)OP(=O)(O)OC[C@H]1O[C@@H](n2cnc3c(N)ncnc32)[C@H](O)[C@@H]1OP(=O)(O)O)C(O)C(=O)NCCC(=O)NCCS (stereo partly drawn)
not listed: [13] | [15] | [16] | [17] | [18]
inactive: all other assays above

CCCn1c(=O)[nH]c(=O)c2[nH]cnc21
not listed: [15] | [16] | [17] | [18]
inactive: all other assays above

Cc1cc(CC(C)CC(C)(C)C)n(O)c(=O)c1 (stereo not drawn) (tested in a mixture with another compound)
active: [9] 15.1 µM | [10] 11.9 µM | [11] 11.9 µM | [12] 13.3 µM
not listed: [13] | [15] | [16] | [17] | [18]
inactive: all other assays above

O=C(Cn1cnnn1)N[C@@H]1C(=O)N2C(C(=O)O)=C(CSc3nncs3)CS[C@H]12
not listed: [15] | [16] | [17] | [18]
inactive: all other assays above
